# Results filed as inconclusive are left out. A call without a number means that no potency is given here. Values without a mark were called inactive. Activity calls are given as the source filed them. Unless noted, calls come from the whole dose curve.
# Molecular target: Nuclear receptor subfamily 1 group I member 2 (Rattus norvegicus) (UniProt Q9R1A7)
# Assay: Rat pregnane X receptor (rPXR) activation by small molecules, qHTS assay (AID 1346983; active = well fitted curve in the direction sought with a large enough effect in the repeat runs; an effect the other way counts as inactive or inconclusive; note: nearly all actives have a fitted effect of over 20% in size)
# Details: rPXR luciferase reporter cells, One-Glo luminescence, 24 h; max activation: hits give high values
# Outline: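 Cell-based rPXR activation assay: rPXR cells, 2,000 per well, rested 5hr at 37 C, then exposed to compounds in DMSO for 24 hr at 37 C. Luciferase activity read by One-Glo luminescence after 30 min at room temperature.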
# Chain of Nuclear receptor subfamily 1 group I member 2 (Rattus norvegicus) (Q9R1A7 whole entry, looked up): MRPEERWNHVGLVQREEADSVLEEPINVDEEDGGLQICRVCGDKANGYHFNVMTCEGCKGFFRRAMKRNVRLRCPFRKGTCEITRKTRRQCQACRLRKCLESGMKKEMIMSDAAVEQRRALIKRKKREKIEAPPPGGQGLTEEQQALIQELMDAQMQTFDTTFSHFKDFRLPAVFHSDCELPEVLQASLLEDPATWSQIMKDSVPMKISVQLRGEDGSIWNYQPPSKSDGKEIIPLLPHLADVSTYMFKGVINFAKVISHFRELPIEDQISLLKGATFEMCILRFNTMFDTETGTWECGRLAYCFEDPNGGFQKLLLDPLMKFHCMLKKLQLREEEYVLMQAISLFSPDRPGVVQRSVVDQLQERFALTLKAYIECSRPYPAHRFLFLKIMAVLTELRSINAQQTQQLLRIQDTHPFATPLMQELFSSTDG
row,SMILES,max activation
1,NC1=NC(=O)C(c2ccccc2)O1 (stereo not given),-2.64%
2,O=C1c2ccccc2C(=O)c2ccccc21,7.01%
3,Cc1ncc2n1-c1ccc(Cl)cc1C(c1ccccc1F)=NC2,11.3%
4,CN1CCN(C(=O)O[C@H]2c3nccnc3C(=O)N2c2ccc(Cl)cn2)CC1,2%
5,CCN(CC)C(C)C(=O)c1ccccc1 (stereo not given),-2.77%

# Molecular target: Nuclear receptor subfamily 1 group I member 2 (Homo sapiens) (UniProt O75469)
# Assay: CYP3A4 induction through human pregnane X receptor (PXR) by small molecules, qHTS assay (AID 1346984; active = well fitted curve in the direction sought with a large enough effect in the repeat runs; an effect the other way counts as inactive or inconclusive; note: nearly all actives have a fitted effect of over 40% in size)
# Details: DPX-2 HepG2 PXR, CYP3A4-luciferin luminescence, 24 h; series mostly up to 46.1 µM
# Outline: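 Quantitative HTS in DPX-2 cells, i.e. HepG2 transfected with PXR response element and CYP3A4-promoter luciferase. Compounds in DMSO incubated 24hr at 37C; then P450-Glo CYP3A4 substrate, 3uM final, 3hr; One-Glo luminescence.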
row,SMILES,Potency
1,NC1=NC(=O)C(c2ccccc2)O1 (stereo not given),inactive
2,O=C1c2ccccc2C(=O)c2ccccc21,inactive
3,Cc1ncc2n1-c1ccc(Cl)cc1C(c1ccccc1F)=NC2,inactive
4,CCN(CC)C(C)C(=O)c1ccccc1 (stereo not given),inactive

# Molecular target: Nuclear receptor subfamily 1 group I member 2 (Homo sapiens) (UniProt O75469)
# Assay: Human pregnane X receptor (PXR) activation by small molecules, qHTS assay (AID 1346985; active = well fitted curve in the direction sought with a large enough effect in the repeat runs; an effect the other way counts as inactive or inconclusive; note: nearly all actives have a fitted effect of over 40% in size)
# Details: DPX-2 HepG2 CYP3A4-luciferase, 24 h; series mostly up to 38.3 µM
# Outline: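 DPX-2 cells (HepG2 co-transfected with a PXR response element and a CYP3A4-promoter luciferase construct) were seeded at 2,000 per well, rested 5 hr at 37C, then exposed to DMSO-dissolved compounds for 24 hr. Activation was read as luciferase luminescence.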
row,SMILES,Potency
1,NC1=NC(=O)C(c2ccccc2)O1 (stereo not given),inactive
2,O=C1c2ccccc2C(=O)c2ccccc21,inactive
3,CCN(CC)C(C)C(=O)c1ccccc1 (stereo not given),inactive

# Molecular target: Acetylcholinesterase (Homo sapiens) (UniProt P22303)
# Sequence (P22303 whole entry, looked up): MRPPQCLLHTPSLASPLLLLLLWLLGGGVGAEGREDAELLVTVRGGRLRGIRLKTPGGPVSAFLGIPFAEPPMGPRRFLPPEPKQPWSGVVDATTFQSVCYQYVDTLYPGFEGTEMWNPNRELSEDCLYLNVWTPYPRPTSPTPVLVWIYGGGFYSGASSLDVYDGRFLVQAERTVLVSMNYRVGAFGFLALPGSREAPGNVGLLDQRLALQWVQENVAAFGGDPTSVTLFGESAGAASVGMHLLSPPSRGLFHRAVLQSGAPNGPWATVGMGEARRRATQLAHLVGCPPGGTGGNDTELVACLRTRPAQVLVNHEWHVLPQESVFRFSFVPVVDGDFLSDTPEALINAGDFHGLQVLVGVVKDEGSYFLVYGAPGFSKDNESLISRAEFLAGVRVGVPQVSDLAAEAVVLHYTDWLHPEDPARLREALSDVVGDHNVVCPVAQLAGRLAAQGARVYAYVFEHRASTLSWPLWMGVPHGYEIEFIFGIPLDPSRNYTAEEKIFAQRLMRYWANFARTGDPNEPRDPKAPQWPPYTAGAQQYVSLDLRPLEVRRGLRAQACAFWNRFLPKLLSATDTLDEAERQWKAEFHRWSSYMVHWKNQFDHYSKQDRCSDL
# Assay: Acetylcholinesterase (AChE) small molecule antagonists: colormetric cell-based qHTS assay (AID 1347395); note: nearly all actives have a fitted effect of over 30% in size; note: potency is the fitted concentration of half-maximal effect
# Details: SH-SY5Y cells AChE activity, colorimetric (Ellman); series mostly up to 115 µM
# Outline: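 Cells (SH-SY5Y, 2,000 per well) are seeded and left overnight at 37 C. Compound is added for 30 min, then DTNB and acetylthiocholine for a further 90 min at 37 C before absorbance-based thiocholine detection.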
SMILES,Potency,"activity, negative = inhibition"
CC(C=O)Cc1ccc2c(c1)OCO2 (stereo not given),inactive,–
CCOP(=O)(OCC)OP(=O)(OCC)OCC,inactive,–
CSc1ccc(C(=O)C(C)(C)N2CCOCC2)cc1,inactive,–
O=c1oc2ccccc2c(O)c1C1CCCc2ccccc21 (stereo not given),inactive,–
NC1=NC(=O)C(c2ccccc2)O1 (stereo not given),inactive,–
CNC(=O)Oc1c(C(C)(C)C)cc(C)cc1C(C)(C)C,inactive,–
O=C1c2ccccc2C(=O)c2ccccc21,–,-0.352% [at 23.6 µM]
Cc1ncc2n1-c1ccc(Cl)cc1C(c1ccccc1F)=NC2,inactive,–
CCCCc1ccc(O)cc1,inactive,–
[Cl][Sn]([Cl])([Cl])[Cl],inactive,–
O=C(Cc1ccccc1)OCc1ccccc1,inactive,–
CC(C1CC1)C(O)(Cn1cncn1)c1ccc(Cl)cc1 (stereo not given),inactive,–
O=C1OC(=O)C2C1C1(Cl)C(Cl)=C(Cl)C2(Cl)C1(Cl)Cl (stereo not given),inactive,–
COC(=O)c1ccccc1S(=O)(=O)NC(=O)N(C)c1nc(C)nc(OC)n1,inactive,–
c1coc(-c2nc3ccccc3[nH]2)c1,inactive,–
CCOC(=O)CP(=O)(OCC)OCC,inactive,–
Cc1ncc(CNC(=O)N(CCCl)N=O)c(N)n1,inactive,–
CCSC(=O)N(CC)C1CCCCC1,inactive,–
CC(N)=S,inactive,–

SMILES,Potency,"activity, negative = inhibition"
CCCCCCI,inactive,–
CNCC(=O)c1ccc(O)c(O)c1,inactive,–
CCOc1nc(C(Cl)(Cl)Cl)ns1,inactive,–
CN1CCN(C(=O)O[C@H]2c3nccnc3C(=O)N2c2ccc(Cl)cn2)CC1,inactive,–
CNC(=O)N(C)c1nc2ccccc2s1,inactive,–
NC(=S)C(N)=S,inactive,–
Oc1c(Cl)cccc1Cl,inactive,–
ClCCCN1CCN(c2cccc(Cl)c2)CC1,inactive,–
CCCSP(=O)(OCC)Oc1ccc(Br)cc1Cl (stereo not given),6.88 µM (active),–
CC(=O)CC(c1ccc(Cl)cc1)c1c(O)c2ccccc2oc1=O (stereo not given),inactive,–
N#CC(Cl)(Cl)Cl,inactive,–
CCCCc1c(C)nc(NCC)[nH]c1=O,inactive,–
O=CNC(N1CCN(C(NC=O)C(Cl)(Cl)Cl)CC1)C(Cl)(Cl)Cl (stereo not given),inactive,–
CCN(CC)C(C)C(=O)c1ccccc1 (stereo not given),inactive,–
N#Cc1c(Cl)cccc1Cl,inactive,–
N#Cc1ccncc1,inactive,–
COc1cccc2c1cc([N+](=O)[O-])c1c(C(=O)O)cc3c(c12)OCO3,inactive,–
COc1cc(OC)nc(Oc2cccc(Oc3nc(OC)cc(OC)n3)c2C(=O)O)n1,inactive,–
CCCCN(CCCCO)N=O,inactive,–
